GPR151 activ: activators of human GPR151 | PathHunter beta-arrestin GPR151 cells, luminescence | activation, % at 11.2 µM | Q8TDV0 | hit rate 1% among 650,000; in the data active means activation above about 4.9%;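 further: 0% = median of compound wells and 100% = cells with positive control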
FBW7 act: activators of human E3 ligase FBW7 | Q969H0 | AlphaScreen FBW7–phospho-cyclin E peptide binding, activator screen | normalized activity (activation), % at 26.1 µM | hit rate 0.13% among 650,000 | AID 1259310; in the data active means normalized activity above about 1.9%;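 further: purified mutant Fbw7 with reduced substrate affinity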
MITF inh: inhibitors of human MITF. AlphaScreen MITF homodimerization, bead proximity signal. inhibition, % at 2.6 µM. hit rate 0.91% among 650,000. AID 1259374; in the data active means inhibition above about 50%;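 further: 0% = vehicle wells with protein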
Target sequence (O75030 whole entry, looked up): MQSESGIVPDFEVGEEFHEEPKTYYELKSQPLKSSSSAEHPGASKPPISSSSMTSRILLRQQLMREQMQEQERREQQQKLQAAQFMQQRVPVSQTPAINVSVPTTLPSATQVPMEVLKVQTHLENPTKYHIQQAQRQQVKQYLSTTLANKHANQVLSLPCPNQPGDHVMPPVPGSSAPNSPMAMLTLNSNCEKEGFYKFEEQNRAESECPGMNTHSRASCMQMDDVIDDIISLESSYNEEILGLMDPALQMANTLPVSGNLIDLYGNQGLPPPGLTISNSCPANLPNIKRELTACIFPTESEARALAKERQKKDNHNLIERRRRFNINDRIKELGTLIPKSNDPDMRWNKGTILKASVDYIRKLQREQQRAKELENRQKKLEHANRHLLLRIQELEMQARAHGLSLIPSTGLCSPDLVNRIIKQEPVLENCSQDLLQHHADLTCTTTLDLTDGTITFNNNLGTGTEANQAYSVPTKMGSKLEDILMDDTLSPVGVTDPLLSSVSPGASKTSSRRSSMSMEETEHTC
TEAD-YAP inh: TEAD-YAP interaction inhibition. inhibition, % at 9.12 µM. hit rate 1.4% among 640,000. HEK-TIYL cells, TEAD-Gal4/YAP UAS-luciferase luminescence; in the data active means inhibition above about 32%;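 further: 0% = median of test compound wells and 100% = reference inhibitor wells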
The depositor's hits bear a star. An excerpt weighted towards active compounds, which were near 3.5% of everything screened.

SMILES	GPR151 activ	FBW7 act	MITF inh	TEAD-YAP inh
COC(C(=O)N1CCc2nc(N3CCOCC3)[nH]c(=O)c2C1)c1ccccc1 (configuration not stated)	1	0	15	10
O=C(N/N=C/c1cccc(O)c1)c1ccc(F)cc1	-1	0	8	35*
CCNc1nc(NCC)nc(N/N=C/c2ccc(OC)c(OCc3ccccc3)c2)n1	-2	0	1	10
Cc1ccccc1OCC(=O)Nc1ccc(Oc2ccc3c(c2)C(=O)NC3=O)cc1	1	0	11	52*
CN(c1ncnc2c1cnn2-c1ccccc1)C1CCCCC1	1	0	-2	93*
COc1ccc(CCNc2cc(-c3csc4ccccc34)nc(N)n2)cc1	2	1	8	57*
Nc1nc(SCCCC(=O)NCCO)nc2sc3c(c12)CCCC3	-1	2.3*	15	13
O=C(Oc1cccc(NC(=O)c2ccco2)c1)c1cccc(S(=O)(=O)N2CCOCC2)c1	-3	1	18	-12
CC(=O)Nc1ccc(NC(=O)C(C)N(c2ccc(Cl)cc2)S(C)(=O)=O)cc1 (configuration not stated)	1	0	2	-14
COc1ccc(-c2c(Nc3ccc(F)c(Cl)c3)c(=O)c2=O)cc1	-2	1	72*	-9
CCOC(=O)CNC(=O)c1ccc(C(C)C)cc1	-2	0	4	48*
O=C(Nc1ccccc1)c1ccc(Cl)c(S(=O)(=O)Nc2ccc(I)cc2)c1	0	0	4	36*
Cn1nccc1C(=O)Nc1ccc(OC(=O)c2ccnn2C)cc1	2	0	-5	34*
O=c1oc(-c2ccco2)nc2sc3c(c12)CCCC3	-2	0	2	2
Oc1cccc2ccc(/C=C/c3ccc4c(c3)OCCO4)nc12	-10	0	-2	92*
CCCC(=O)Nc1sc2c(c1C(N)=O)CCN(C(=O)OCC)C2	-1	0	1	51*
COc1ccc(S(=O)(=O)NC2CC(C)(C)NC(C)(C)C2)cc1NC(C)=O	0	0	-7	3
CN(CCc1ccccc1)C1CCCN(Cc2cccnc2)C1 (configuration not stated)	-1	0	8	10
CCC[n+]1cccc2cc(OC)ccc21	1	0	-1	1
CCOc1ccc(Nc2nc(C3(C)CC(CC(C)C)C(=O)O3)cs2)cc1 (configuration not stated)	0	0	7	7
COc1ccc(OC)c(CNc2ncc(-c3cccc(Cl)c3)n2C)c1	-1	0	37	45*
O=C(O)c1ccc(-c2cnc3ccc(NCc4ccc5c(c4)OCO5)nn23)cc1	-1	0	-16	-3
COc1ccc(/C=C2/NC(=O)N(c3cccc(Cl)c3)C2=O)cc1	0	0	-5	-12
COc1ccc(NC(=O)COc2ccc(Cl)cc2)c2ccccc12	0	0	-6	6
COc1cc(OC)cc(C(=O)N/N=C(\C)CC(=O)Nc2ccc(Br)cc2)c1	1	0	13	54*
SMILES	GPR151 activ	FBW7 act	MITF inh	TEAD-YAP inh
COc1ccc(C2=NN(c3nc(-c4ccccc4)c4cc(Cl)ccc4n3)C(c3cccc([N+](=O)[O-])c3)C2)cc1 (configuration not stated)	1	0	0	-1
CCC1=NN2C(=N)/C(=C\c3cccc(OCCOc4cc(C)ccc4C)c3)C(=O)N=C2S1	-1	0	63*	-56
Oc1ccc2nc(-c3ccccc3)[nH]c2c1	-4	0	2	-9
CN(C)c1ccc(CN(C(=O)c2ccccc2[N+](=O)[O-])C2CCS(=O)(=O)C2)cc1 (configuration not stated)	-1	0	20	-8
COc1ccc(CCNc2cc(-c3c(C)nn(C)c3C)nc(N)n2)cc1	1	0	-5	50*
O=[N+]([O-])c1cc(CN2CCC(c3ccccc3)C2)c(O)c2ncccc12 (configuration not stated)	2	-1	55*	32*
CCOc1ccc2nc(SCC(=O)Nc3cc(S(N)(=O)=O)ccc3C)sc2c1	1	0	13	-20
CC(C)(C)c1ccc(C(=O)Nc2ccccc2C(N)=O)cc1	-4	2.1*	17	56*
COc1cccc(Nc2cc(C)nc3ccc(Cl)cc23)c1	0	0	8	44*
Cc1cccc(-n2ncc3c(N4CCN(c5ccc(Cl)c(Cl)c5)CC4)ncnc32)c1	-1	0	-1	3
NC(=O)c1ccccc1Nc1nccc(-c2ccccc2)n1	-2	0	12	40*
c1ccc(CN2CCC(Nc3nc(N4CCOCC4)nc4c3ncn4-c3ccsc3)CC2)cc1	0	0	14	44*
c1csc(CNc2ccc(-c3nc4ccccc4s3)cc2)c1	-6	0	1	86*
Cn1ncc(Cl)c(C(C#N)c2ccc3ccccc3n2)c1=O (configuration not stated)	2	0	12	23
OC1(c2cccnc2)CCN(Cc2cccc(F)c2)CC1	0	0	7	5
COc1ccccc1C(=O)NCCn1cc(SCC(=O)Nc2ccc(C)cc2)c2ccccc21	0	0	-2	1
COc1ccc(-c2nsc3c(N4CCCC(C)C4)ncnc23)cc1 (configuration not stated)	1	0	-5	86*
O=C(NC1CC1)c1ccc2cncc(-c3ccccc3)c2n1	5	0	5	51*
COc1ccc(S(=O)(=O)Nc2cc(S(N)(=O)=O)ccc2C)cc1	2	0	-2	3
CCOC(=O)CNC(=O)c1sc2nc(C)nc(N(C)c3ccc(C(C)C)cc3)c2c1C	1	2.3*	15	0
COC(=O)C1=C(N)Oc2cc(C)n(CC3CCCO3)c(=O)c2C1c1ccc(Cl)cc1 (configuration not stated)	-1	2.3*	-21	1
Nc1ccc2c(c1)C(=O)N(c1ccc(O)cc1)C2=O	0	0	3	4
O=[N+]([O-])c1cc2c(c(CN(Cc3ccco3)S(=O)(=O)c3ccccc3F)c1)OCOC2	1	0	-1	47*
COc1ccc(O)c(/C=N/Nc2ccccn2)c1	0	0	73*	-55
CCN(Cc1ccccc1)S(=O)(=O)c1cc(C(=O)Nc2ccc(F)c(F)c2)ccc1F	1	0	11	59*
Cc1ccc(N=Cc2c(O)[nH]c(=S)[nH]c2=O)c(C)c1	-1	0	7	-1
O=S(=O)(c1cccc(-c2nnc(SCCc3ccccc3)o2)c1)N1CCOCC1	1	0	14	4
CN(C1CC1)S(=O)(=O)c1ccc(C(=O)Nc2ncnc3c2CCC3)cc1	-1	0	-11	-3
CC(C)c1ccc(/C=C(\C#N)C(=O)Nc2ccc(S(N)(=O)=O)cc2)cc1	1	0	-5	-1
O=C(CCCCC(=O)n1nnc2ccccc21)n1nnc2ccccc21	2	0	-8	-7
